# Reference: PubChem BioAssay AID734 (The Scripps Research Institute Molecular Screening Center, 2007)
# In all, about 5,100 compounds went through this assay and fewer than 10 were called active. These entries were drawn from the full list. Unmarked numbers belong to inactive results.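 Rule for the calls: active = inhibition above the mean inhibition over all tested compounds plus 3 SD (cut at about 75% in these data); inactive = the rest.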
# Biological target: Collagenase 3 (Homo sapiens) (UniProt P45452)
# Assay: human MMP13 inhibition, fluorescence-interfering compounds – biochemical, possible fluorescent artifacts, delta fluorescence, confirmation (AID 734);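 note: 0% = DMSO only wells and 100% = 8 µM reference MMP13 inhibitor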
# Conditions: MMP13 fTHP FRET cleavage, delta fluorescence 4 h; hits give high values;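 each compound tested at 4 µM nominal in triplicate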
row,SMILES,inhibition
1,COCCNC(=O)c1cc2c(-c3ccccc3F)nn(C)c2s1,-5.47%
2,CN1CC=C2C(C#N)=C(N)C(C#N)(C#N)C(CCc3ccccc3)C2C1 (stereo not drawn),5.88%
3,O=C(NCc1cccnc1)c1nnc(Cc2ccc(F)cc2)o1,2.89%
4,CCOC(=O)CSc1nc(-c2ccc3c(c2)OCO3)ccc1C#N,86.3% (active)
5,COc1ccccc1Nc1nc(-c2cccs2)cs1,4.53%
6,CCOC(=O)N1CCN(C(=O)c2cnn3c(C)c(Cc4ccc(C)cc4)c(C)nc23)CC1,-3.34%
7,CN(C)c1ccc(-c2nn3c(C4CCCCC4)nnc3s2)cc1,4.05%
8,COc1ccccc1C(=O)Nc1ccc(S(=O)(=O)N2CCOCC2)cc1,-0.87%
9,c1nc2sc3c(c2c2nnnn12)CCCC3,2.51%
10,COC(=O)c1cc2c(C)nn(-c3ccccc3)c2s1,5.12%
11,COc1ccc(-c2cc(C(F)(F)F)nc(SCC(=O)NCc3ccco3)n2)cc1OC,8.84%
12,CCCc1cc(=O)oc2cc(C)c3c(C)coc3c12,-8.56%
13,Cc1ccc2nc(-c3ccc(SCC(=O)O)nc3)[nH]c2c1,-13.3%
14,COCCn1c(SCc2csc(-c3ccccc3)n2)nc2ccccc21,3.46%
15,CCn1c(=O)c(C(C)=O)nc2ccccc21,7.87%
16,CC1=C(C(=O)N2CCOCC2)C(c2ccccc2F)C2=C(CC(C)(C)CC2=O)N1 (stereo not drawn),-1.62%
17,COCCCNC(=O)CSC1=Nc2ccccc2C2=NC(CC(=O)NCc3ccccc3)C(=O)N12 (stereo not drawn),0.89%
18,Cc1onc(-c2ccccc2)c1C(=O)Nc1ccc2c(C)cc(=O)oc2c1,2.15%
19,COc1ccc(-c2cc(C(F)(F)F)nc(SCC(=O)Nc3cc(C)on3)n2)cc1OC,11.1%
20,Cc1oc2c(CN3CCCC3)c(O)ccc2c(=O)c1-c1ccc(Br)cc1,11.1%
21,CC1(C)CC(=O)C(C=Nc2ccccc2C(=O)O)=C(O)C1,3.67%
22,O=C(NCc1cccnc1)c1cnn2ccccc12,3.72%
23,Fc1cccc2sc(Nc3nnc(-c4ccco4)o3)nc12,0.58%
24,CCCC(c1nnnn1C1CCCC1)N1CCN(C(=O)c2ccco2)CC1 (stereo not drawn),6.95%

row,SMILES,inhibition
1,CC(C)NCC(O)Cn1c2c(c3ccccc31)CCc1c-2cnn1-c1ccccc1 (stereo not drawn),6.63%
2,COc1ccc(OC)c(-c2cc(C(=O)NCc3ccco3)no2)c1,12%
3,COCCOC(=O)c1cc(C(=O)c2cc(F)ccc2O)coc1=N,6.65%
4,COc1ccc(CN2CCCC2C(=O)Nc2ccc(OC)c(OC)c2)cc1OC (stereo not drawn),1.58%
5,CCOc1ccc(C2C(C(=O)OC)=CN(CCOC)C=C2C(=O)OC)cc1,-14.5%
6,Cc1onc(-c2ccccc2Cl)c1C(=O)Nc1nnc(-c2ccc(F)cc2)s1,6.05%
7,CCOc1ccc2[nH]c(=O)c(C(c3nnnn3Cc3ccco3)N3CCC(C)CC3)cc2c1 (stereo not drawn),8.93%
8,CC(=O)Nc1nc2n(n1)C(c1ccccc1)C=C(c1ccccc1)N2 (stereo not drawn),0.41%
9,O=C(CCCOc1ccccc1)Nc1nccs1,3.79%
10,COc1ccccc1-c1nnc(Nc2nc3c(OC)cccc3s2)o1,2.8%
11,c1ccc2sc(Cc3nnc4n3CCCCC4)nc2c1,4.74%
12,COc1cccc(Cn2c(=S)[nH]c3ccc(N4CCOCC4)cc3c2=O)c1,3.27%
13,CCN1CCc2c(sc3c2c(NCc2ccco2)nc2nnnn23)C1,10.9%
14,CCOC(=O)c1cc(-c2cccs2)nc2onc(C)c12,-44.4%
15,O=S(=O)(c1ccccc1C(F)(F)F)N1CCOCC1,6.08%
16,CC(C)(C)c1cc(=O)n2c(C#N)c(C#N)nc2[nH]1,4.14%
17,CCCCNC(=O)CC1Nc2ccccc2NC1=O (stereo not drawn),4.58%
18,Cn1c(=O)c2nc(-c3ccccc3)oc2c2ccccc21,6.54%
19,COc1cc2c(cc1OC)CN(C(=O)NS(=O)(=O)c1ccc(C)cc1)CC2,6.18%
20,CCCCOC(=O)Cc1c(O)c2ccccc2[nH]c1=O,0.98%
21,O=C(C1CCCN(S(=O)(=O)c2cnc[nH]2)C1)N1CCN(Cc2ccccc2)CC1 (stereo not drawn),6.19%
22,CCCCN(CC)CCNC(=O)c1cc2c(=O)n(C)c3ccccc3c2n1C,9.76%
23,COc1cc2c(cc1OC)-c1cc(N3CCCCCC3)nc(=O)n1CC2,6.6%
24,Cc1cccn2c(=O)c(C=Nc3ccc(Cl)cc3)c(NCCO)nc12,-0.72%
